Screens as filed in PubChem BioAssay.
esBAF inh: Bmi1 luciferase reporter increase in mESCs, primary screen, esBAF inhibitor project, mouse ES cells, Bmi1 luciferase knock-in, single point. 24 h; 100% = twice the neutral-well signal. reporter increase, % at 12.5 µM. 350,000 tested, 2% active; in the data active = activation above about 40%; inconclusive = no clear call, values can overlap the other calls;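 also: 0% = median of the plate's neutral control wells and 100% = double that signal; a rise in the Bmi1 reporter signal indicates esBAF inhibition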
GAA850 FXN act: FXN promoter activators, primary screen, cell-based, luciferase luminescence, HEK293 lucGAA850; HEK293 lucGAA850 FXN promoter luciferase reporter, 24 h; percent of 10 µM SAHA response; activation, % at 6 µM; 360,000 tested, 0.56% active; AID 540364, 2011;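 active = activation above the average of all compounds screened plus 3 SD, cutoff fixed separately per campaign, cut at about 7.5% in these data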;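 also: 0% = DMSO wells and 100% = 10 µM SAHA wells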
MITF act: activators of MITF-driven TRPM1 promoter reporter, primary screen, cell-based, SK-MEL-5, luciferase, single point; AID 588334, 2011; activation, % at 12.5 µM; SK-MEL-5 TRPM1-promoter luciferase, 24 h; % of positive control, neutral wells = 0; 300,000 tested, 0.75% active;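 active = mean activation of at least 80% with every replicate also reaching 80%; inconclusive = mean reaches 80% but some replicate falls short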;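 also: 0% = neutral control wells and 100% = parthenolide positive control wells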
Statin myotox sup: suppressors of statin myotoxicity in C2C12 myotubes, primary screen, cell-based, single point, plate reader. C2C12 myotubes + simvastatin, ATP luminescence, 48 h; scaled: DMSO 0, geranylgeraniol control 100. rescue of ATP level, % at 7.49 µM. 330,000 tested, 0.78% active;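 active = mean ATP rescue above about 67%, or every replicate alone reaching that limit, limit read from the data, passing the limit was not always enough; inconclusive = no clear call, values can overlap the other calls; inactive = mean under the limit and some replicate under it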;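 also: myotubes were challenged with 10 µM simvastatin during compound exposure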
Wnt act: Wnt/beta-catenin pathway activators, primary screen, cell-based, plate reader, single point. Wnt/beta-catenin reporter cell assay, activator. activation, % at 9.35 µM. 300,000 tested, 1.2% active. AID 743398, 2014; in the data active = activation above about 30%, passing the limit was not always enough; inconclusive = no clear call, values can overlap the other calls;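 also: 0% = neutral control wells and 100% = positive control wells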
Numbers without * were called inactive; ? = inconclusive; . = no result given. Rows were chosen to be rich in hits. Some 3.3% of all compounds tested hit in one or more screens of this group.

SMILES	esBAF inh	GAA850 FXN act	MITF act	Statin myotox sup	Wnt act
COc1ccc(Cc2nc(-c3cccnc3)no2)cc1OC	.	1	.	.	1
Cc1ccc(S(=O)(=O)N2CCOCC2)cc1NC(=O)c1cc2ccccc2oc1=O	3	1	8	-19	1
COC(=O)CSc1nc2ccc(C)cc2cc1C#N	.	4	53	.	67*
O=C(CNC(=O)c1ccc2ccccc2c1)NC1CCCCC1	21	2	11	-5	13
COc1ccc2nc(SCC(=O)c3ccco3)[nH]c2c1	36	5	95*	-5	33*
COc1ccc(-c2c(C)nn(-c3ccccc3)c2N)cc1	63*	3	103*	-11	13
Cn1ncc(N=Cc2ccccc2)c1C(N)=O	7	-1	3	?	-2
COc1ccc(NC(=O)c2cc(-c3ccco3)on2)c(OC)c1	8	0	2	-6	-1
C[C@@H]1CCCCO[C@H](CN(C)S(=O)(=O)c2cccs2)[C@H](C)CN([C@@H](C)CO)C(=O)c2cc(NS(=O)(=O)c3ccc(F)cc3)ccc2O1	5	.	.	.	.
COCC(=O)N(C)C[C@@H]1Oc2cc(C#CC3CCCC3)ccc2S(=O)(=O)N([C@@H](C)CO)C[C@H]1C	.	.	.	-17	.
O=C(NCCSCc1ccco1)Nc1ccc(Cl)cc1	63*	4	.	6	2
CN(C)/C=C/C(=O)c1ccc(-n2cccc2)cc1	.	5	42	.	54*
Cc1nc(Nc2ccccc2)sc1-c1ccccc1	.	6	58	.	44*
Cc1noc(C)c1S(=O)(=O)Nc1ccc2c(c1)C(=O)N([C@H](C)CO)C[C@@H](C)[C@@H](CN(C)S(=O)(=O)c1cccs1)OCCCC[C@@H](C)O2	2	.	.	-73	.
CN(C)CCCNC(=O)[C@H]1[C@H](CO)[C@H]2Cn3c(ccc(-c4ccncc4)c3=O)[C@@H]1N2C(=O)CC1CC1	-1	.	.	-10	.
CC(=O)Nc1cccc(NC(=O)Nc2ccc(F)cc2F)c1	.	1	-7	.	-4
CCC(=O)N(C)C[C@H]1Oc2cc(C#CC3(O)CCCC3)ccc2S(=O)(=O)N([C@H](C)CO)C[C@H]1C	-1	.	.	-8	.
O=C(NCCSc1ccccc1)c1cccnc1	58*	6	56	8	.
O=C(CCN1C(=O)c2cccc3cccc(c23)C1=O)N1CCOCC1	53*	5	83*	6	26
Cc1cc(-c2ccccc2)nc(N/N=C/c2ccccc2F)n1	56*	4	.	-4	11
N/C(=N\OC(=O)COc1cc(Cl)c(Cl)cc1Cl)c1ccccn1	.	5	74	.	16
CCOc1cc(-c2ccccc2)nc(N)n1	47*	3	24	2	.
COC(=O)c1sc(NC(=O)c2ccoc2C)nc1C	49*	-1	.	-11	10
O=C(COc1ccccc1[N+](=O)[O-])N1CCCc2ccccc21	10	0	-5	-20	4
CN1C(=O)[C@@](O)(CC(=O)c2ccccc2)c2cc(Br)ccc21	.	.	.	.	-1
SMILES	esBAF inh	GAA850 FXN act	MITF act	Statin myotox sup	Wnt act
CC(=O)CSc1nc2cc3c(cc2cc1C#N)OCCO3	.	5	-23	.	11
Brc1ccc(COc2ncnc3ccccc23)cc1	.	1	-4	.	-1
CC(=O)c1c(C)[nH]c(C(=O)Nc2ccc(C)cc2Br)c1C	86*	4	?	-5	26
Oc1cccc(-c2nc3ccc4ccccc4c3c3c2CCC3)c1	.	5	93*	.	.
COC(=O)c1cc(S(=O)(=O)NCCc2ccccc2)c[nH]1	-5	-1	-2	120*	0
CNC(=O)c1c(Br)cnn1-c1ccc(C)cc1	84*	4	44	0	18
C[C@@H]1CN([C@H](C)CO)C(=O)c2cc(NS(=O)(=O)c3ccccc3)ccc2O[C@@H](C)CCCCO[C@@H]1CN(C)C(=O)c1ccncc1	-5	.	.	.	.
Cc1ccc(NC(=O)c2ccc(NCc3ccc(F)cc3)nc2)cc1	2	1	0	-7	-1
Cc1noc(C)c1NC(=O)Nc1ccc2c(c1)C(=O)N([C@@H](C)CO)C[C@@H](C)[C@H](CN(C)S(=O)(=O)c1c(C)noc1C)OCCCC[C@@H](C)O2	0	.	.	77*	.
O=C(O)c1ccccc1NN=Cc1ccccc1	.	1	40	3	61*
COc1ccc(NC(=S)Nc2cc(C)[nH]n2)cc1Cl	24	1	59	-57	26
COc1ccc(-c2c(C)nn(-c3ccccc3)c2N)cc1OC	0	3	2	-5	.
OCC[C@@H]1C[C@H](O)[C@@H](O)[C@]2(Cc3ccccc3O2)O1	3	0	8	-2	.
Clc1ccc(-c2nc3n(n2)Cc2ccccc2-3)cc1	8	2	.	-22	53*
COC(=O)c1ccc(NC(=O)Nc2cccc(F)c2)cc1	70*	3	46	-24	.
Cc1ccc(NC(=O)O/N=C/c2ccc(F)cc2)cc1	56*	3	.	-12	7
C/C(=N\NC(=O)c1ccccc1F)c1cccc(NC(=O)c2ccccc2)c1	.	2	49	.	4
COCc1nn2c(N)c(-c3ccccc3)cnc2c1-c1ccccc1	50*	7	108*	-18	8
OCCN(CCCn1c(-c2ccncc2)nc2ccccc21)c1nc(CN2CCCCC2)cs1	4	2	-1	66*	3
CO[C@H]1CN(C)C(=O)c2cc(NC(=O)C3CC3)ccc2OC[C@@H](C)N(C(C)=O)C[C@@H]1C	3	.	.	18	.
O=c1[nH]c2ccccc2cc1-c1nnn(-c2ccc(F)cc2)n1	79*	3	76	4	?
Cc1onc(C(=O)N2CCC(C(N)=O)CC2)c1-c1ccccc1Cl	-10	-2	10	92*	-5
CN(C)CC(=O)Nc1ccc2c(c1)[C@@H]1C[C@H](CC(=O)NC3CCCCC3)O[C@@H](CO)[C@@H]1O2	6	.	.	2	.
Cc1ccc(C)n1-c1ccc(-c2ccn[nH]2)cc1	1	2	8	0	2
CCCNC(=O)C[C@H]1CC[C@H]2[C@@H](COC[C@@H](O)CN2C(=O)Nc2c(C)noc2C)O1	-8	.	.	6	.
